Compound activity as filed in PubChem BioAssay.
GALK inh = inhibitors of human galactokinase. Potency, µM (top dose mostly 57.5 µM), actives largely listed as inhibitors. P51570. 270,000 compounds, 0.007% hits. Purified GALK, Kinase-Glo residual ATP luminescence
Target sequence (P51570 whole entry, looked up): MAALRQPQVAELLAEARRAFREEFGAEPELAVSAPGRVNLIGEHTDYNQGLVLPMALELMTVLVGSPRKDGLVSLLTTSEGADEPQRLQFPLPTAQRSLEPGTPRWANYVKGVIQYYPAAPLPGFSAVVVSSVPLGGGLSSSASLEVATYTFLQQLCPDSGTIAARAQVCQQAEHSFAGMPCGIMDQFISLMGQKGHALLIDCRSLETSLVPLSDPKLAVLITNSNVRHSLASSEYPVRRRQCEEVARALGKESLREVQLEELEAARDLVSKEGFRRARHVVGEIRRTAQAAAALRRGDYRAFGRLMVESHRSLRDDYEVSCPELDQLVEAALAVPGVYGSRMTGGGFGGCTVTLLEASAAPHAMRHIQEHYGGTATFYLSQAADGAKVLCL
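Galactose (100 uM) and ATP (35 uM) were turned over by 5 nM GALK for 1 h at RT. Kinase-Glo Plus then converted the remaining ATP into a luminescent signal.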
USP1-UAF1 inh = USP1/UAF1 (human) deubiquitinase inhibition; Potency, µM (titrated, usually from 57.1 µM), actives largely listed as inhibitors; 390,000 compounds, 0.23% hits; recombinant USP1/UAF1, Ub-Rhodamine cleavage fluorescence; O94782; AID 743255; note: nearly all actives have a fitted effect of over 60% in size
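Step one: compound is pinned into 1nM USP1/UAF1 in HEPES pH 7.8 buffer with TCEP. Step two: 15 min room-temperature incubation. Step three: Ub-Rho (150nM final) starts cleavage, tracked by fluorescence over six one-minute reads.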
USP2a inh = USP2a (human) protease inhibition. O75604. USP2 core, Ub-CHOP2 coupled fluorogenic reporter, 485/531. Potency, µM (highest dose often 38.3 µM), hits mostly inhibitors. 330,000 compounds, 0.01% hits. AID 463254
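Deubiquitinase activity read as fluorescence (485/531 nm) after Ub-CHOP2 cleavage activates the enterokinase reporter on its substrate; USP2 core 10nM, Ub-CHOP2 and substrate 25nM each, 30min compound preincubation then 60min RT; data normalized to NEM, curves fitted.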
PLK1 PBD block = PLK1 (human) polo-box domain binding inhibition; P53350; Plk1 PBD binding of FITC phosphopeptide, fluorescence polarization; Potency, µM, most hits filed as inhibitors; 360,000 compounds, 2.8% hits; note: series mostly up to about 57 µM; nearly all actives have a fitted effect of over 65% in size
FBPA coupling cs = coupling enzyme interference in Giardia aldolase counter-screen. coupling enzyme system counterscreen, AmpLite Red fluorescence. activity change, negative = inhibition, % at 58.2 µM, hits read low. 290,000 compounds, 0.67% hits; in the data active = activity change below about -30%
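Fluorescence at 525 nm excitation and 598 nm emission measured inhibition of the coupled detection system without aldolase. Compounds (at 57.5 uM final) were preincubated 10 min at room temperature with coupling enzyme reagent before a 20 min substrate/AmpLite Red step.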
VDR inhibitor = inhibitors of human vitamin D receptor; P11473; VDR-SRC2-3 peptide fluorescence polarization, 2 h; Potency, µM, usual class: inhibitors; 400,000 compounds, 0.93% hits
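Two reagent solutions held at 4 deg C in the dark were dispensed, compounds pinned at 23 nl, and the mixture incubated 2 h at room temperature. Read-out: fluorescence polarization of VDR–SRC2-3 peptide binding.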
A number is an active result; i = inactive; ? = inconclusive; nt = no result shown; ! = not confirmed by another sample. In the library only some 3.2% were active in any assay of this set; here they are far more common. Unless noted, calls come from the whole dose curve; as a rule, active = well fitted curve in the direction sought with a large enough effect; inconclusive = small, poorly fitted or top-dose-only effect, or another doubt; inactive = no such curve, though single readings can be large; an effect the other way counts as inactive or inconclusive.

SMILES	GALK inh	USP1-UAF1 inh	USP2a inh	PLK1 PBD block	FBPA coupling cs	VDR inhibitor
CCOC(=O)c1cc(-c2ccc(/C=N\n3cnnc3)o2)ccc1Cl	i	i	i	i	i	i
O=C(CC1(O)C(=O)Nc2ccccc21)c1cccc(Br)c1 (stereo unspecified)	i	i	i	?	i	i
Cn1c(SCC(=O)NCC2CCCO2)ncc(C(=O)Nc2ccccc2)c1=O (stereo unspecified)	nt	i	i	i	nt	i
COC(=O)CCCC1=CC2=CC(=O)C(C)(OC(=O)c3cccs3)C(=O)C2=CN1CCN1CCOCC1 (stereo unspecified)	i	?	i	i	-38.4!	i
COc1ccc(N2CSC3=C(C#N)C(c4cccs4)CC(=O)N3C2)cc1 (stereo unspecified)	i	i	i	i	-49	i
Cc1noc(C)c1-c1nccc(Nc2ccc(F)cc2)n1	nt	nt	nt	nt	i	i
CC(C)=CCC1=C(OCC(=O)O)C(=O)c2ccccc2C1=O	?	10µM	i	30µM	-45	?
CCCCCC[N+](C)(C)CCSSCC[N+](C)(C)CCCCCC	i	i	i	1.19µM	i	8.91µM
CCOc1cc2c(C#N)c(N3CCCCC3)nc(N)c2c(N)n1	i	?	i	i	-48	i
CCOC(=O)c1ccc(NC(=O)c2c(NC(=O)CCC(=O)O)sc3c2CCCCC3)cc1	i	?	i	27µM	i	?
Cc1ccc(C)c(NC(=O)c2cc(C)nc3ccccc23)c1	i	i	i	i	i	i
COc1cc(/C=C2/C(=O)NN(c3ccc(Cl)cc3)C2=O)ccc1OC(=O)c1ccco1	i	i	i	2.7µM	i	?
COc1ccccc1NC1=C(NC(C)=O)C(=O)c2ccccc2C1=O	i	i	i	?	-56	i
CC(=O)c1ccc(NC(=O)c2sc3nc(C)c(C)c(C)c3c2N)cc1	i	i	i	i	i	i
Cc1ccc(CNC(=O)C2=CCN(S(=O)(=O)c3ccc(C)cc3)CC2)cc1	nt	nt	i	nt	i	nt
COc1ccc(N2CCN(C(=O)[C@H](C)N3C(=O)C4CC=CCC4C3=O)CC2)cc1 (stereo partly specified)	nt	i	i	i	nt	i
COc1cccc2cc(-c3ccnc(=S)[nH]3)oc12	i	nt	i	nt	i	nt
COC(=O)[C@@H]1[C@H](CCc2ccccc2)NC(=O)N(Cc2ccccc2)[C@@H]1C	nt	i	nt	i	i	i
CCC(=O)NC(c1cccs1)c1cc([N+](=O)[O-])c2cccnc2c1O (stereo unspecified)	i	i	i	i	i	i
COC1=C(Br)C(=O)c2ncccc2C1=O	nt	0.89µM	nt	1.9µM	nt	3.5µM
COC(=O)CCCC1=CC2=CC(=O)C(C)(OC(=O)c3cccs3)C(=O)C2=CN1C1CC1 (stereo unspecified)	i	?	i	i	-40!	i
Cc1nnc(SCc2ccc(F)cc2Cl)s1	i	i	i	i	i	i
O=C(c1nn2c(C(F)(F)F)cc(-c3ccc(F)cc3)nc2c1Cl)N1CCOCC1	i	i	i	27µM	i	i
CCCn1c(O)c(C=Nc2ccccc2)sc1=S	i	i	i	i	i	i
O=C1C2CC=CCC2C(=O)N1CC1CCCO1 (stereo unspecified)	i	i	i	24µM	i	?
SMILES	GALK inh	USP1-UAF1 inh	USP2a inh	PLK1 PBD block	FBPA coupling cs	VDR inhibitor
O=C1CN(CC(=O)N2CCOCC2)c2ccccc2O1	i	nt	i	nt	-64	nt
NC(=O)c1ccccc1NC(=O)Nc1ccccc1Cl	i	i	i	i	i	i
O=S(=O)(Cc1ccccc1)N=Nc1c(O)[nH]c2ccc(Br)cc12	i	i	i	?	i	79µM
Cc1ccc(NC(=O)C2CCCN(S(=O)(=O)c3cnc[nH]3)C2)c(Br)c1 (stereo unspecified)	i	i	i	24µM!	i	?
O=C(COC(=O)c1c2c(nc3ccccc13)/C(=C\c1ccco1)CC2)NC1CCCC1	nt	i	nt	9.5µM	nt	i
COc1cc(/C=C2/SC(=S)NC2=O)ccc1OS(=O)(=O)c1ccc(C)cc1	i	?	i	9.47µM	i	50.1µM
CN(C)/C=C1/C(=O)N(c2ccc([N+](=O)[O-])cc2)N=C1c1ccccc1	i	nt	i	nt	i	nt
S=C(NCc1ccccc1)NCc1cccc(Cl)c1	i	i	i	i	nt	i
CC(C)(C)CN1CCNC(=O)C1CC(=O)N1CCN(c2ccccc2)CC1 (stereo unspecified)	i	i	i	i	-38	i
O=c1c(-c2cc(O)c(O)c(O)c2)coc2cc(O)c(O)c(O)c12	nt	nt	nt	nt	-71	14µM
O=C(CNS(=O)(=O)c1ccc(C(=O)N2CCCCC2)cc1)N1CCCCC1	i	i	i	30µM	i	i
COc1cc(N=C2C(=O)N3CCCc4cccc2c43)cc(OC)c1	i	i	i	?	i	?
O=C(Nc1cccc([N+](=O)[O-])c1)c1ccc(CN2CCOCC2)cc1	i	i	i	i	i	i
CS/C(=N\S(=O)(=O)c1cccs1)NC(=O)CSc1nc2ccccc2s1	i	i	i	11µM	i	?
Cc1cccc(N2C(=O)NC3(CCCCC3)C2=O)c1	i	i	i	i	i	i
CC1=C(C(=O)Nc2ccccc2)C(c2ccccn2)n2nc(SCc3ccccc3)nc2N1 (stereo unspecified)	nt	i	nt	nt	nt	i
Cc1ccc(CNC(=O)C2(C)Oc3ccccc3NC2=O)cc1 (stereo unspecified)	i	i	i	i	i	i
O=C1Oc2ccccc2C(=O)C1C(CC(O)c1ccc(-c2ccc(Br)cc2)cc1)c1ccccc1 (stereo unspecified)	nt	nt	nt	nt	nt	31.6µM
Cc1noc(C)c1-c1ccc2ncnc(N3CCOCC3)c2c1	nt	nt	nt	nt	i	50.1µM
CN(CC(=O)Nc1ccc(F)cc1)C(=O)COC(=O)/C=C/c1cccs1	nt	i	i	i	nt	?
CC(=O)Nc1ccc(C2=NN(C)C(=NCc3ccccc3)SC2)cc1	i	i	i	30µM	i	i
COc1ccc(NC(=O)c2coc3ccccc23)cc1OC	i	i	i	i	i	i
CCOc1ccc(/C=C/C(=O)c2cccs2)cc1	nt	nt	nt	nt	i	22µM
O=C(N/N=C/c1ccco1)c1cc(-c2cccs2)[nH]n1	i	i	i	i	i	i
CC(C(=O)NC1CCCCC1)N1CCN(C)CC1 (stereo unspecified)	i	i	i	29.9µM	i	i
SMILES	GALK inh	USP1-UAF1 inh	USP2a inh	PLK1 PBD block	FBPA coupling cs	VDR inhibitor
COC(=O)c1ccccc1NC(=O)[C@H]1O[C@@H]2OC(C)(C)O[C@@H]2[C@H]2OC(C)(C)O[C@H]21	nt	i	nt	nt	nt	i
COCc1ccc(C(=O)N2CCN(CC(=O)N3CCCC3)CC2)cc1	nt	i	i	i	nt	i
COc1cccc(NC(=O)Nc2ccccc2SC)c1	i	i	i	19µM	i	i
O=C(CSc1oc(-c2ccccc2)nc1S(=O)(=O)c1ccc(Cl)cc1)Nc1ccc(F)cc1	nt	i	nt	nt	nt	i
Cc1ccccc1Nc1nc(-c2ccccc2)c(C(=O)Nc2cccnc2)s1	i	i	i	29.9µM	i	i
N#Cc1ccccc1OCc1cn(CC(=O)c2ccc(O)cc2)nn1	nt	i	nt	24µM	nt	?
